In the supplement of paper PMC3842684:

Tested on: P. falciparum NF54-pfs16-GFP late (IV-V) stage gametocytes
Experiment: relative % inhibition of viable gametocyte number; higher = more gametocytocidal
Conditions: 0.5 µM; stage: late (IV-V) gametocyte; incubation 72 h
Outline: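 Compound was tested in duplicate at 5 or 0.5 µM on magnet-isolated NF54 pfs16-GFP gametocytes, taken either early (I/IIa, day 2) or late (day 8) and plated at 10% parasitaemia, 0.1% haematocrit. Incubation ran 72 h at 37°C, 5% CO2, 5% O2, followed by overnight MitoTracker Red staining and confocal imaging. Relative inhibition, based on counts of elongated GFP objects with above-cut-off MitoTracker signal, was normalised to in-plate vehicle and positive-control wells.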

| SMILES | relative % inhibition |
| --- | --- |
| O=C(NCCCN1CCC(N2CCCCC2)CC1)C1=Cc2cc(Br)ccc2OC1 | -12.5% |
| COc1ccc(-c2cn3c(C(=O)Nc4ccccc4Cl)c(-c4ccccc4)c4c3n2CCCC4)cc1 | 4.28% |
| COc1ccc2c(=O)cc(C(Cl)(Cl)Cl)oc2c1 | 8.37% |
| COc1ccc2nc(N)nc(C)c2c1 | 10.6% |
| CN(C)c1ccc(N=Cc2ccc(N3CCOCC3)cc2)cc1 | 22.1% |
| CCOc1ccc(-c2nonc2NC(=O)c2cccc(C)c2)cc1OCC | 27.6% |
| Cc1cc(C)c2nc(N3CCC(C(=O)NCCCN4CCC(N5CCCCC5)CC4)CC3)sc2c1 | -24.9% |
| COc1ccc(C(=O)Nc2ccc(Cl)cc2C(=O)Nc2ccncc2)cc1 | -6.74% |
| Cc1ccccc1OCCSc1nc2ccc(NC(=O)c3ccccc3)cc2s1 | 2.82% |
| CC1CC2=C(CC1CNCCCN(C)C)C(C)(C)CCC2 (stereo not drawn) | 20.7% |
| Fc1ccc2[nH]c3c(NCCCN4CCOCC4)ncnc3c2c1 | -16.8% |
| O=C(Cc1ccccc1)NC(c1ccc(Cl)cc1)c1c(O)ccc2ccccc12 (stereo not drawn) | 1.94% |
| CCCCCC(=O)N1c2ccccc2N=C2CC(c3ccc(OC)c(OC)c3)CC(O)=C2C1c1ccc(C(F)(F)F)cc1 (stereo not drawn) | 32.8% |
| COc1cc(SC)ccc1C(=O)N1CCCC(C)C1 (stereo not drawn) | 5.64% |
| FC(F)(F)c1cccc(Nc2nc3ccccc3nc2Nc2cccc(C(F)(F)F)c2)c1 | 105% |
| COc1cc2c3cc1Oc1c(OC)c(OC)cc4c1C(Cc1ccc(O)c(c1)Oc1ccc(cc1)CC3N(C)CC2)N(C)CC4 (stereo not drawn) | -24.9% |
| CC(C)(C)c1ccc2c(c1)CN(Cc1ccc(Cl)cc1)CO2 | 27.3% |
| CSC1=NC(=Nc2c(C)cccc2C)C2(CCC(C(C)(C)C)CC2)N1c1ccc(Cl)cc1 (stereo not drawn) | 93.4% |
| CCOc1cc2c(cc1OCC)C(c1cc(OC)c(O)cc1Cl)NCC2 (stereo not drawn) | 25.6% |
| Cc1ccc2cc3c(N)c4c(C)ccc(C)c4nc3nc2c1 | 8.68% |

| SMILES | relative % inhibition |
| --- | --- |
| O=C(NC1CCN(Cc2ccccc2)CC1)c1cc(-c2ccncc2)nc2ccc(Cl)cc12 | -28.1% |
| CC(C)CNC(=O)c1c(N)n(CCc2ccccc2F)c2nc3ccccc3nc12 | 3.01% |
| COc1ccc2sc(N(Cc3cccnc3)C(=O)c3ccc(C#N)cc3)nc2c1 | -14.5% |
| CSc1ccccc1C(=O)Nc1nc(-c2ccccn2)cs1 | 19.1% |
| CCOC(=O)C1=C(c2ccccc2)N=c2sc(=Cc3cc(C)n(-c4ccc(F)cc4)c3C)c(=O)n2C1c1cccc(OC)c1OC (stereo not drawn) | 50.5% |
| Cc1cc(Nc2ccc(OCc3ccccc3)cc2)nc2cc(O)ccc12 | 35.1% |
| CCOC(=O)C1(Cc2ccccc2)CCN(Cc2cccc(OC)c2O)CC1 | -5.97% |
| OC1CCCCC1C1(NC(=S)Nc2ccccc2)CCCCC1 (stereo not drawn) | 33.8% |
| CCN(CC)S(=O)(=O)c1ccc(-c2csc(Nc3ccc(C)c(C)c3)n2)cc1 | 42.2% |
| Cc1ccnc(NC(c2cccc(OCc3ccccc3)c2)c2ccc3cccnc3c2O)c1 (stereo not drawn) | 9.51% |
| CCOc1cc(Cl)c(C(C)NC(=O)c2cccc(OC)c2)cc1OCC (stereo not drawn) | -6.93% |
| COc1ccc(-c2nc3cc(Cc4ccc5[nH]c(-c6ccc(OC)cc6)nc5c4)ccc3[nH]2)cc1 | 17.1% |
| COC(=O)c1ccc(Cl)c2c1C1C=CCC1C(c1cccc3ccccc13)N2 (stereo not drawn) | -9.69% |
| Oc1c(CN2CCN(c3ccccc3F)CC2)cc(Br)c2cccnc12 | 22.3% |
| COc1ccc(-c2nc(NC(=O)CS(=O)(=O)c3ccc(F)cc3)sc2C)cc1 | 73% |
| CCCCCCOC(=O)C1=C(C)NC(=O)NC1c1ccccc1F (stereo not drawn) | -3.35% |
| CCOC(=O)C1=CN(C)C=C(C(=O)OCC)C1c1cc(Br)c(OCC)c(OC)c1 | 16.5% |
| COc1ccc(C2NCCc3c2[nH]c2ccccc32)cc1CN1CCN(c2ccc(F)cc2)CC1 (stereo not drawn) | 8.16% |
| OC(CNC1CCCCC1)Cn1c2ccccc2c2ccccc21 (stereo not drawn) | 49.9% |

Same assay, conditions: 5 µM; stage: late (IV-V) gametocyte; incubation 72 h

| SMILES | relative % inhibition |
| --- | --- |
| O=C(NCCCN1CCC(N2CCCCC2)CC1)C1=Cc2cc(Br)ccc2OC1 | 19.4% |
| COc1ccc(-c2cn3c(C(=O)Nc4ccccc4Cl)c(-c4ccccc4)c4c3n2CCCC4)cc1 | 22.5% |
| COc1ccc2c(=O)cc(C(Cl)(Cl)Cl)oc2c1 | 15.5% |
| COc1ccc2nc(N)nc(C)c2c1 | -4.54% |
| CN(C)c1ccc(N=Cc2ccc(N3CCOCC3)cc2)cc1 | 62% |
| CCOc1ccc(-c2nonc2NC(=O)c2cccc(C)c2)cc1OCC | 18.4% |
| Cc1cc(C)c2nc(N3CCC(C(=O)NCCCN4CCC(N5CCCCC5)CC4)CC3)sc2c1 | 44.2% |
| COc1ccc(C(=O)Nc2ccc(Cl)cc2C(=O)Nc2ccncc2)cc1 | 3.3% |
| Cc1ccccc1OCCSc1nc2ccc(NC(=O)c3ccccc3)cc2s1 | 12.9% |
| CC1CC2=C(CC1CNCCCN(C)C)C(C)(C)CCC2 (stereo not drawn) | 85.3% |
| Fc1ccc2[nH]c3c(NCCCN4CCOCC4)ncnc3c2c1 | 22.9% |
| O=C(Cc1ccccc1)NC(c1ccc(Cl)cc1)c1c(O)ccc2ccccc12 (stereo not drawn) | 27.6% |
| CCCCCC(=O)N1c2ccccc2N=C2CC(c3ccc(OC)c(OC)c3)CC(O)=C2C1c1ccc(C(F)(F)F)cc1 (stereo not drawn) | 60.6% |
| COc1cc(SC)ccc1C(=O)N1CCCC(C)C1 (stereo not drawn) | 6.01% |
| FC(F)(F)c1cccc(Nc2nc3ccccc3nc2Nc2cccc(C(F)(F)F)c2)c1 | 103% |
| COc1cc2c3cc1Oc1c(OC)c(OC)cc4c1C(Cc1ccc(O)c(c1)Oc1ccc(cc1)CC3N(C)CC2)N(C)CC4 (stereo not drawn) | 23.7% |
| CC(C)(C)c1ccc2c(c1)CN(Cc1ccc(Cl)cc1)CO2 | 54.6% |
| CSC1=NC(=Nc2c(C)cccc2C)C2(CCC(C(C)(C)C)CC2)N1c1ccc(Cl)cc1 (stereo not drawn) | 103% |
| CCOc1cc2c(cc1OCC)C(c1cc(OC)c(O)cc1Cl)NCC2 (stereo not drawn) | 48.3% |
| Cc1ccc2cc3c(N)c4c(C)ccc(C)c4nc3nc2c1 | 50.1% |

| SMILES | relative % inhibition |
| --- | --- |
| O=C(NC1CCN(Cc2ccccc2)CC1)c1cc(-c2ccncc2)nc2ccc(Cl)cc12 | -1.38% |
| CC(C)CNC(=O)c1c(N)n(CCc2ccccc2F)c2nc3ccccc3nc12 | 8.27% |
| COc1ccc2sc(N(Cc3cccnc3)C(=O)c3ccc(C#N)cc3)nc2c1 | 8.48% |
| CSc1ccccc1C(=O)Nc1nc(-c2ccccn2)cs1 | 96.9% |
| CCOC(=O)C1=C(c2ccccc2)N=c2sc(=Cc3cc(C)n(-c4ccc(F)cc4)c3C)c(=O)n2C1c1cccc(OC)c1OC (stereo not drawn) | 59.1% |
| Cc1cc(Nc2ccc(OCc3ccccc3)cc2)nc2cc(O)ccc12 | 78.3% |
| CCOC(=O)C1(Cc2ccccc2)CCN(Cc2cccc(OC)c2O)CC1 | 22.8% |
| OC1CCCCC1C1(NC(=S)Nc2ccccc2)CCCCC1 (stereo not drawn) | 90.8% |
| CCN(CC)S(=O)(=O)c1ccc(-c2csc(Nc3ccc(C)c(C)c3)n2)cc1 | 42.2% |
| Cc1ccnc(NC(c2cccc(OCc3ccccc3)c2)c2ccc3cccnc3c2O)c1 (stereo not drawn) | 57.2% |
| CCOc1cc(Cl)c(C(C)NC(=O)c2cccc(OC)c2)cc1OCC (stereo not drawn) | 41.6% |
| COc1ccc(-c2nc3cc(Cc4ccc5[nH]c(-c6ccc(OC)cc6)nc5c4)ccc3[nH]2)cc1 | 103% |
| COC(=O)c1ccc(Cl)c2c1C1C=CCC1C(c1cccc3ccccc13)N2 (stereo not drawn) | 35.3% |
| Oc1c(CN2CCN(c3ccccc3F)CC2)cc(Br)c2cccnc12 | 79.5% |
| COc1ccc(-c2nc(NC(=O)CS(=O)(=O)c3ccc(F)cc3)sc2C)cc1 | 92.9% |
| CCCCCCOC(=O)C1=C(C)NC(=O)NC1c1ccccc1F (stereo not drawn) | 3.92% |
| CCOC(=O)C1=CN(C)C=C(C(=O)OCC)C1c1cc(Br)c(OCC)c(OC)c1 | 37.9% |
| COc1ccc(C2NCCc3c2[nH]c2ccccc32)cc1CN1CCN(c2ccc(F)cc2)CC1 (stereo not drawn) | 58% |
| OC(CNC1CCCCC1)Cn1c2ccccc2c2ccccc21 (stereo not drawn) | 104% |
